SmPrx2 inh = Schistosoma Mansoni Peroxiredoxins (Prx2); Potency, µM; Schistosoma mansoni peroxiredoxin 2 (Prx2); AID 448, 2006; S. mansoni Prx2 activity coupled to TGR/GSH (TGR is thioredoxin glutathione reductase), NADPH fluorescence loss, qHTS; 65,000 tested, 0.07% active
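Enzyme mix: 100 uM NADPH, 25 nM TGR, 700 uM GSH, 50 nM Prx2 in 100 mM phosphate pH 7.4, 10 mM EDTA, 0.01% Tween-20. 15 min RT with compound; NADPH/GSH added, H2O2 starts reaction; NADPH fluorescence read 8 min.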
Anthrax LT inh = qHTS Assay for Anthrax Lethal Toxin Internalization | Cells, anthrax lethal toxin internalization, FRET ratio (460/530) | Potency, µM (top dose mostly 40 µM), most hits filed as inhibitors | 70,000 tested, 0.67% active | AID 912, 2007; note: nearly all actives have a fitted effect of over 50% in size
AmpC inh no det = Promiscuous and Specific Inhibitors of AmpC Beta-Lactamase (assay without detergent) | 71,000 tested, 1.8% active | Potency, µM (titrated, usually from 28.7 µM) | AmpC nitrocefin hydrolysis, absorbance 480 nm, no detergent
Target sequence (P00811 whole entry, looked up): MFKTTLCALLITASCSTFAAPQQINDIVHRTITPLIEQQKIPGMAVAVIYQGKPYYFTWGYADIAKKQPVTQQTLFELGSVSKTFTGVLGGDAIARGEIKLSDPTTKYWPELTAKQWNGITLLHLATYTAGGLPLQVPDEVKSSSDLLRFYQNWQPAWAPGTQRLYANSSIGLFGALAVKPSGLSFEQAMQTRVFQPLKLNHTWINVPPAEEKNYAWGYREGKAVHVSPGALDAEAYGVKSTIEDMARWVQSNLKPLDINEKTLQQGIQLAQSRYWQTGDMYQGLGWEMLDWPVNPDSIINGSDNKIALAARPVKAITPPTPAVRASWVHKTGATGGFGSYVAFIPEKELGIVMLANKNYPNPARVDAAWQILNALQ
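Enzyme, pH 7.0 phosphate. Compound titrations were pre-incubated with AmpC for 15 min at room temperature before nitrocefin (stock 800 uM) addition; product formation was recorded at 480 nm every 20 s for 4 min.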
AmpC det inh = Promiscuous and Specific Inhibitors of AmpC Beta-Lactamase (assay with detergent). 71,000 tested, 0.09% active. P00811. purified AmpC, nitrocefin hydrolysis with detergent. Potency, µM (top dose mostly 28.7 µM). AID 584, 2007; active = well fitted curve in the direction sought with a large enough effect; inconclusive = small, poorly fitted or top-dose-only effect
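E. coli AmpC (5.3 nM) in 20 mM phosphate pH 7.0 with 0.01% Triton X-100, preincubated 15 min RT with compound; nitrocefin (2 uL of 800 uM stock) hydrolysis followed by 480 nm absorbance every 20 s over 4 min.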
Large screens that a line does not name were inactive; [ ] = dose if it differs, or a comment. Shown are actives, neighbours in structure and some others; about 2.4% of the full set was active somewhere. Unless noted, calls come from the whole dose curve.

CCCCN1C(=O)c2ccccc2C1C(=O)NC1CCCC1 (centres undefined)	none
CCOC(=O)c1cc(-c2ccc(F)cc2)n(CC(=O)Nc2nccs2)c1C	Anthrax LT inh 10µM, AmpC inh no det 3.16µM[single pt active]
Cc1cc(Cc2cc(C)cc(C(C)(C)C)c2O)c(O)c(Cc2cc(C)cc(C(C)(C)C)c2O)c1	Anthrax LT inh 3.2µM
CCC(C)Sc1nnc(Cc2cc(=O)[nH]c(=O)[nH]2)n1-c1ccc(OC)cc1 (centres undefined)	AmpC inh no det 3.2µM[single pt active]
COc1ccc2nc3sc(C(=O)NCc4cccs4)c(N)c3cc2c1	AmpC inh no det 13µM
Cc1sc(NC(=O)c2ccco2)nc1-c1ccc2c(c1)CC(C)N2C(=O)C1CC1 (centres undefined)	Anthrax LT inh 10µM
O=C(c1csnn1)N1CCC2(CCCN(c3ccccn3)C2)CC1	none
N#Cc1cccc(-c2cncnc2NCc2cccs2)c1	none
Cc1nn(-c2ccccc2)c2sc(C(=O)N(CC(=O)NC(C)(C)C)Cc3ccco3)cc12	Anthrax LT inh 12.6µM
CCOC(=O)N1CCN(C(=O)C2CCCN(S(=O)(=O)c3cccnc3)C2)CC1 (centres undefined)	AmpC inh no det 4µM[single pt active]
CSc1ccc(C2Nc3ccccc3-c3cc(C)nn32)cc1 (centres undefined)	Anthrax LT inh 13µM
NC(=O)c1cccc2c1C(=O)N(C1CCCCC1)C2	AmpC inh no det 4µM[single pt active]
Cc1ccc(CNC(=O)C2CCCN(S(=O)(=O)c3cccnc3)C2)cc1 (centres undefined)	none
O=c1c(-c2cccs2)nc2cnc(N3CCNCC3)nc2n1CCc1ccccc1	Anthrax LT inh inconclusive
CCC(=O)Nc1c2c(nn1-c1cccc(Cl)c1)CSC2	AmpC inh no det 3.98µM[single pt active]
COC(=O)[C@@H]1[C@@H](O)[C@]2(O)c3ccccc3O[C@]2(c2ccccc2)[C@H]1c1ccccc1	none (no result: SmPrx2 inh, AmpC inh no det, AmpC det inh)
O=C(c1ccc(F)cc1)C(CN1CCOCC1)c1ccccc1 (centres undefined)	Anthrax LT inh 13µM (no result: SmPrx2 inh)
O=C(NCc1ccc(Cl)cc1)c1cc(-c2cccs2)on1	AmpC inh no det 7.94µM
COCCCNCC(=O)Nc1ccc(OC(F)(F)F)cc1	none
COc1cccc(-c2nn(C)c3sc(C(=O)N4CCOCC4)cc23)c1	none
Cc1cc(=O)oc2cc(NC(=O)C3COc4ccccc4O3)ccc12 (centres undefined)	Anthrax LT inh inconclusive, AmpC inh no det 10µM
COc1ccc(-c2cnn(-c3ccccc3)c2N)cc1OC	none (no result: SmPrx2 inh)
CC[C@@H](c1ccccc1)n1c(=O)n2n(c1=O)[C@H]1[C@H](O)[C@H]3O[C@@H]3/C(=N/OCC(C)C)[C@@H]1CC2	none (no result: SmPrx2 inh, AmpC inh no det, AmpC det inh)
CC[C@H]1CN2CCc3cc(OC)c(OC)cc3[C@H]2C[C@@H]1C[C@H]1NCCc2c1[nH]c1ccc(O)cc21	Anthrax LT inh inconclusive
O=C(O)C=Cc1ccc(Cn2ccnc2)cc1	none
O=C1C[C@H]2OCCC=C3CN4CC[C@@]56c7ccccc7N1[C@@H]5[C@H]2[C@H]3C[C@@H]46	Anthrax LT inh inconclusive
COc1ccccc1CNc1nc(-c2cccc(NS(C)(=O)=O)c2)nc2ccccc12	Anthrax LT inh 12.6µM
COc1ccc([C@H](O)c2ccccn2)cc1	none
CC1CC(C)CN(S(=O)(=O)c2ccc(NC(=O)C3COc4ccccc4O3)cc2)C1 (centres undefined)	Anthrax LT inh inconclusive, AmpC inh no det 16µM[single pt active]
COc1ccc(C(C)(C)C)cc1NC(=O)Nc1ccc2c(c1)OCO2	Anthrax LT inh 10µM
CCCc1cc(C(=O)Nc2cc(Br)ccc2O)no1	Anthrax LT inh inconclusive, AmpC inh no det 16µM[single pt active]
CC(C)NC(=O)N1CC[C@@]2(CCCN(C(=O)c3cnccn3)C2)C1	none
CCOC(=O)Cn1c(=O)oc2cc(S(=O)(=O)NCCCc3ccccc3)ccc21	Anthrax LT inh inconclusive, AmpC inh no det 0.32µM[single pt active]
CCn1cnc2c(Nc3cccc(Cl)c3)nc(N[C@@H]3CCCC[C@H]3N)nc21	none
Cc1cc(NC(=O)CSc2ncnc3sc4c(c23)CCC(C)C4)no1 (centres undefined)	AmpC inh no det 5µM
O=C(c1ccc(CS(=O)(=O)c2ccccc2)o1)N1CCOCC1	AmpC inh no det 2.5µM[single pt active]
COc1cc2c(cc1O)[C@@H](c1cc(O)c(O)c(OC)c1)[C@@](O)(C(=O)O)[C@@H](CO)[C@@H]2O	Anthrax LT inh inconclusive
CC(=O)C1=C(C)Nc2ncnn2C1c1cccc(OCc2ccccc2)c1 (centres undefined)	AmpC inh no det 4µM[single pt active]
COc1ccc2cc3cc(C(=O)NCc4ccc5c(c4)OCO5)oc3nc2c1	none
CC1=C(C(=O)OCc2ccccc2)C(c2cccnc2)n2ncnc2N1 (centres undefined)	none
CCOC(=O)c1c(C)[nH]c2ccc3c(c12)CN1CCc2cc(OC)ccc2[C@@H]1O3	Anthrax LT inh 2.5µM
CN1CCc2c(sc3c2C(=O)NC(c2ccco2)N3)C1 (centres undefined)	Anthrax LT inh inconclusive
